Screens: PubChem, National Center for Advancing Translational Sciences (NCATS)
Compounds with a hit are over-represented: about 10% of the library has one in this group of screens.
NIH3T3 tox: Cytotoxic Profiling in NIH 3T3 Cell Line of Diverse Libraries Using Quantitative High-Throughput Screening; Potency, µM (highest dose often 96.7 µM), inactives show top-dose activity change, negative = cytotoxicity, hits mostly inhibitors; AID 1345082, 2018; 94,000 tested, 4.3% active; NIH 3T3 viability, CellTiter-Glo ATP luminescence, 48-72 h; note: nearly all actives have a fitted effect of over 55% in size
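First NIH 3T3 cells are plated at 400 cells/well; next compound is pinned in; then plates incubate 48 or 72 hr at 37 °C; finally CellTiter-Glo is added and luminescence read after 10 min.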
NPR1 antag: Natriuretic polypeptide receptor (hNpr1) antagonism - Primary qHTS. 76,000 tested, 1.6% active. Potency, µM (doses to about 46.3 µM), for inactives: at the top dose activity change, negative = inhibition, actives largely listed as inhibitors. HEK293 hNpr1 GloSensor cGMP, ANP-stimulated luminescence. Atrial natriuretic peptide receptor 1 (Homo sapiens), P16066; calls by dose curve; note: nearly all actives have a fitted effect of over 60% in size
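Compound pre-incubated 30 min at room temperature on GloSensor-loaded HEK293 cells stably carrying hNpr1 and the pGS-40F cGMP biosensor. Stimulation uses hNppA at 0.1 nM final; luminescence is taken at baseline and 20 min post-agonist.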
HEK293 tox: Cytotoxic Profiling in HEK 293 Cell Line of Diverse Libraries Using Quantitative High-Throughput Screening; HEK 293 viability, ATP luminescence (CellTiter-Glo), 48-72 h; Potency, µM (top dose mostly 115 µM), without a hit: at the top dose activity change, negative = cytotoxicity, actives largely listed as inhibitors; 94,000 tested, 6.6% active; AID 1345083, 2018; note: nearly all actives have a fitted effect of over 60% in size
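Pintool-delivered compounds were incubated with HEK 293 cells (250 cells/well) at 37 degree Celsius for 48 or 72 hr. ATP-dependent luminescence (CellTiter-Glo) then reported remaining viable cells.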
GPT2 inhibitor: Primary qHTS assay for inhibitors of Glutamate pyruvate transaminase 2 (GPT2) | Alanine aminotransferase 2 (Homo sapiens), Q8TD30 | Recombinant GPT2, coupled pyruvate oxidase/HRP Amplex Red fluorescence | Potency, µM (highest dose often 57.7 µM), for inactives: at the top dose activity change, negative = inhibition, usual class: inhibitors | 100,000 tested, 0.25% active | AID 1671188, 2021; note: nearly all actives have a fitted effect of over 60% in size
Target sequence (Q8TD30 whole entry, looked up): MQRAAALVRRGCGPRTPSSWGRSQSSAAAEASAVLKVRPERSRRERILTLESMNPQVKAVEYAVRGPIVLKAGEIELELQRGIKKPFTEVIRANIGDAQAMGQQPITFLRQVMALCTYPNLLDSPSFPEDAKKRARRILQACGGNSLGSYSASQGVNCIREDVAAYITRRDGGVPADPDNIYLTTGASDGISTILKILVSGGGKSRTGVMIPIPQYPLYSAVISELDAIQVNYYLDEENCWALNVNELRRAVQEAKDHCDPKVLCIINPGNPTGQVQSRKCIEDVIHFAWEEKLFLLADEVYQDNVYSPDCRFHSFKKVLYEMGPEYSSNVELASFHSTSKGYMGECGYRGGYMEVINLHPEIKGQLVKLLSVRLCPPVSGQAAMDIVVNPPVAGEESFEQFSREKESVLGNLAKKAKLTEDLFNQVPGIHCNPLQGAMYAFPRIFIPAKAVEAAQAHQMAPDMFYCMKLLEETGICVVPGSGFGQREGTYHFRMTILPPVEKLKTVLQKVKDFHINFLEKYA
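Recombinant GPT2 (10ng/uL) with 250uM a-KG and 2mM L-alanine, 30 min at room temperature, in HEPES pH 7.5 buffer. Pyruvate detected by pyruvate oxidase/HRP/Amplex Red fluorescence after 30 min in the dark; AOA (50uM) as positive control.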
Luciferase inh: Firefly luciferase inhibition profiling of diverse chemical library using quantitative high-throughput screening; Luciferin 4-monooxygenase (Photinus pyralis), P08659; purified P. pyralis luciferase, luminescence, biochemical; Potency, µM (doses to about 115 µM), usual class: inhibitors; 76,000 tested, 2.5% active; note: nearly all actives have a fitted effect of over 65% in size
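Cell-free enzyme assay, 10nM P. pyralis luciferase, luciferin and ATP each at 10uM. Inhibition profiled over a 6-point titration, read as luminescence.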
The depositor's hits bear a star; i = inactive; u = inconclusive; x = no result given; [ ] = remark or other dose. Unless noted, calls come from the whole dose curve; as a rule, active = well fitted curve in the direction sought with a large enough effect; inconclusive = small, poorly fitted or top-dose-only effect, or another doubt; inactive = no such curve, though single readings can be large; an effect the other way counts as inactive or inconclusive. % is set by controls: 0 for no effect and ±100 for the full control effect; potency is the fitted concentration of half-maximal effect.

SMILES | NIH3T3 tox | NPR1 antag | HEK293 tox | GPT2 inhibitor | Luciferase inh
COc1ccc(-c2cc(N3CCN(C(=O)c4ccc(C)c(F)c4)CC3)n[nH]2)cc1 | u | -3% | u | i | i
CN(C(=O)c1cc2ccccc2oc1=O)C1CCCN(CCCc2ccccc2)C1 (centres undefined) | 40µM* | 0% | u | i | i
COC(=O)[C@@H]1Cc2ncn(Cc3ccc(Cl)cc3)c2CN1Cc1cccnc1 | u | -7%[70.6 µM] | u | 5%[88.5 µM] | i
CC(C)CNC(=O)CC(c1cccc([N+](=O)[O-])c1)c1c[nH]c2ccccc12 (centres undefined) | u | -16% | 79µM* | i | i
COc1ccccc1CNC(=O)CNC(=O)c1cccc(-c2ccsc2)c1 | u | x | u | i | x
O=C(NCCc1ccc(Cl)cc1)c1cn2cc(-c3ccccc3)sc2n1 | -3% | x | 4% | i | x
Cc1nn(-c2ccc(F)cc2)c(Oc2ccccc2F)c1CCC(=O)N1CCCC1 | 28µM* | -10% | 35µM* | 0% | i
COc1cccc(CN2CCc3c(cc(C(=O)Nc4ccc(F)cc4C)n3C)C2)c1 | u | -4% | u | i | 25µM*
O=C(C1CC1)N1CCCN(CCc2ccccc2)c2ccccc21 | 32µM* | -15% | u | i | i
CCC1(O)CCC12CCN(C(=O)c1ccncc1)CC2 (centres undefined) | -4% | 4% | -1% | i | i
O=C(Nc1ccc(Cl)cc1)N1Cc2[nH]cnc2C[C@H]1c1nc(-c2ccc(OC(F)(F)F)cc2)no1 | 25µM* | u | 20µM* | -18% | i
Cc1ccc(NC(=O)N2CCC(CCNC(=O)c3n[nH]c4ccccc34)CC2)cc1F | u | -16% | 79µM* | i | u
Fc1ccc(CN2CCOC[C@H]2c2ncc(-c3cccc(Cl)c3)[nH]2)cc1 | 71µM* | u | u | -20%[88.5 µM] | i
COc1ccc(F)cc1-c1cccc(C(=O)NCCN[S+](=O)([O-])c2ccccc2)c1 | u | x | u | 2% | x
CC1(C)[C@H](Cc2cc(CN3CCCCC3)on2)C[C@@H]1NCc1ccccn1 | 112µM* | -4%[70.6 µM] | u | 2%[88.5 µM] | i
COCc1cn(C[C@H]2C[C@@H](NC(=O)CC(C)(C)C)[C@H](O)[C@@H]2O)nn1 | -14%[138 µM] | -5%[70.6 µM] | 0%[172 µM] | 2%[88.5 µM] | i
CCC(C)NC(=O)C1CCCN1Cc1cccc(-c2ccc(C)c(Cl)c2)c1 (centres undefined) | 35µM* | x | 22µM* | x | x
O=[S+]([O-])(Nc1ccccc1)c1ccc2c(c1)OCCN(Cc1ccc(F)cc1)C2 | 50µM* | u | 71µM* | 4%[88.5 µM] | i
Cc1cccc(CNC(=O)C2CCc3sc(C(=O)N4CCOCC4)cc3C2)c1 (centres undefined) | -30% | 3% | u | -10% | i
COCCN1CCOc2nc(-c3cccc(OC(F)(F)F)c3)ncc2C1=O | u | -24%[70.6 µM] | u | -19%[88.5 µM] | 16µM*
CCOCCNC(=O)C1CCCN1Cc1ccc(-c2cc(C)cc(C)c2)cc1 (centres undefined) | u | x | 35µM* | i | x
Cc1ccc(S(=O)(=O)Nc2ccc3c(c2)CN(CCc2ccc(F)cc2)C(=O)C(C)O3)cc1F (centres undefined) | u | -18% | u | i | i
CC1(c2ccccc2)N(Cc2ccccc2)C(=O)OC12CCN(C(=O)c1ccc(F)cc1)CC2 (centres undefined) | u | 1% | u | -9% | i
COc1ccc(C(CC(=O)NCCc2ccccc2)c2c[nH]c3ccccc23)cc1OC (centres undefined) | u | 0% | u | -12% | i
CCc1ccccc1S(=O)(=O)N1CCC(n2cnnc2C2CC2)CC1 | u | 1% | -1% | -12% | i
SMILES | NIH3T3 tox | NPR1 antag | HEK293 tox | GPT2 inhibitor | Luciferase inh
COCCn1c(C)nnc1-c1cc(-c2ccccc2Oc2ccccc2)ccn1 | u | -7%[70.6 µM] | u | 0%[88.5 µM] | i
O=C(C1CCCN([S+](=O)([O-])c2cccc(C(F)(F)F)c2)C1)N1CCC(N2Cc3cccn3C2=O)CC1 (centres undefined) | u | x | u | -7% | x
COc1ccc(C(=O)N2CCC3(CC2)OC(=O)N(Cc2ccccc2F)C3(C)c2ccccc2)cc1 (centres undefined) | 35µM* | 2% | 45µM* | -1% | i
O=C1c2cnc(-c3cc4ccccc4o3)nc2OCCN1CC1CC1 | u | 1.4µM* | u | u | u
COc1ccc(-c2cnc3n[nH]c(-c4ccc(F)cc4C)c3n2)cc1OC | 28µM* | -11%[70.6 µM] | 28µM* | 2%[88.5 µM] | i
O=C(c1ccc(OC2CCN(Cc3c[nH]c4ccccc34)CC2)cc1)N1CCCCC1 | u | 7% | 22µM* | -4% | i
Cc1nn(-c2ccc(C(F)(F)F)cc2)c(C)c1[C@@H]1C=C[C@@H](NCc2ccc(N(C)C)cc2)C1 | 11µM* | -16% | 20µM* | i | i
COc1ccccc1C(=O)N1CCN(c2ccc3nnc(C4CC4)n3n2)CC1 | u | x | -26% | x | x
Cc1nn(-c2ccccc2)c2c1C(C1CC1)N(C1CCN(Cc3cccc(Cl)c3)CC1)C2=O (centres undefined) | -28% | x | -5% | x | x
COc1ccc(C(=O)N2CCC(N3C(=O)c4c(c(C)nn4-c4ccccc4)C3C(C)C)CC2)cc1 (centres undefined) | -27% | x | -13% | x | x
Cc1noc2c(-c3cccc(CO)c3)cc(-c3ccc(F)cc3)nc12 | u | 2%[70.6 µM] | 71µM* | u | i
c1ccc(N2CCCC2)c(-c2nc(C3CCOC3)no2)c1 (centres undefined) | u | 2% | -18% | 1% | i
COc1ccc(Cn2c(-c3ccc(Cl)cc3)nc(C)c(CCO)c2=O)cc1F | u | 0% | 45µM* | -15% | i
Cc1ccc(SC2CCN(C(=O)c3cn(CCc4ccccc4)nn3)CC2)cc1 | u | -2% | 89µM* | -2% | i
Cc1noc(-c2ccc(OC(F)(F)F)cc2)c1C(=O)NCCCc1ccccc1 | u | 2% | 71µM* | i | i
COc1ccc(-c2noc([C@@H]3C[C@@H](O)CN3C3CCCCC3)n2)cc1 | u | 5%[70.6 µM] | u | u | 71µM*
